In the supplement of paper PMC13380429:

Tested on: Vero E6 infected with SARS-CoV-2
Assay: inhibition of SARS-CoV-2 cytopathic effect; higher = more antiviral protection, active = above 15
Conditions: 48 h

Measured: inhibition of SARS-CoV-2 cytopathic effect

C/C(O)=C(\C#N)C(=O)Nc1ccc(C(F)(F)F)cc1 [teriflunomide]
inactive: 1 nM 3.27% | 8.33 nM 1.99% | 100 nM 1.22% | 833.33 nM -3.04% | 10000 nM 1.1%

CCOC(=O)/C=C(C)/C=C/C=C(C)/C=C/c1c(C)cc(OC)c(C)c1C [etretinate]
inactive: 1 nM -2.16% | 8.33 nM 0.11% | 100 nM 0.84% | 833.33 nM 2.68% | 10000 nM 3.85%

CCOC(=O)Nc1ccc(NCc2ccc(F)cc2)cc1N [Retigabine]
inactive: 1 nM -1.92% | 8.33 nM 1.16% | 100 nM -1.6% | 833.33 nM -2.18% | 10000 nM 1.01%

CO[C@@H]1[C@H](N(C)C(=O)c2ccccc2)C[C@H]2O[C@]1(C)n1c3ccccc3c3c4c(c5c6ccccc6n2c5c31)C(=O)NC4 [midostaurin]
inactive: 1 nM -10.1% | 8.33 nM -8.56% | 100 nM -8.88% | 833.33 nM -23.9% | 10000 nM -31.5%

O=C(CCCCCCCC(=O)NCCO)NCCO [adelmidrol]
inactive: 1 nM -2.2% | 8.33 nM 2.3% | 100 nM 5.54% | 833.33 nM -1.21% | 10000 nM 0.2%

Fc1ccc(-c2cncc(CN3CCN(c4cccc5c4OCCO5)CC3)c2)cc1 [adoprazine]
inactive: 1 nM -1.19% | 8.33 nM -1.15% | 100 nM 2.28% | 833.33 nM 1.56% | 10000 nM 0.22%

O=C(O)c1ccc(S(=O)(=O)N(Cc2ccc(OC(F)(F)F)cc2)c2ncc(C(F)(F)F)cc2Cl)cc1
inactive: 1 nM 1.52% | 8.33 nM -0.05% | 100 nM 1.73% | 833.33 nM 1.99% | 10000 nM 4.63%

O=c1[nH]c2ccccc2n1C1CCN(CCOc2ccccc2)CC1 [oxiperomide]
inactive: 1 nM -1.51% | 8.33 nM -1.1% | 100 nM -2.1% | 833.33 nM -0.51% | 10000 nM 2.21%

CC(CNC(=O)c1cccnc1)NC(=O)c1cccnc1 (stereo not given) [nicaraven]
inactive: 1 nM 0.7% | 8.33 nM -0.11% | 100 nM -1.71% | 833.33 nM 0.88% | 10000 nM -0.45%

CC1(C)[C@H]2CC[C@]1(C)[C@@H](O)[C@H]2O [cis-exo-camphanediol-2,3]
inactive: 1 nM 1.51% | 8.33 nM 2.75% | 100 nM 4.45% | 833.33 nM 5.23% | 10000 nM 0.605%

COCCOc1cnc2ccn([C@H](C)c3nnc4c(F)cc(-c5cnn(C)c5)cn34)c(=O)c2c1
inactive: 1 nM -0.43% | 8.33 nM -1.31% | 100 nM 0.19% | 833.33 nM -0.75% | 10000 nM -0.37%

O=C(Nc1cccc(C(F)(F)F)c1)Nc1ccc(Br)cc1-c1nnn[nH]1
inactive: 1 nM 1.75% | 8.33 nM 3.12% | 100 nM 2.2% | 833.33 nM 3.69% | 10000 nM 4.81%

CC(C)[C@@H](CN1CC[C@@](C)(c2cccc(O)c2)[C@@H](C)C1)NC(=O)[C@H]1Cc2ccc(O)cc2CN1
inactive: 1 nM -0.76% | 8.33 nM 1.45% | 100 nM -1.62% | 833.33 nM -1.16% | 10000 nM -4.59%

O=C(Nc1ccccc1)Nc1ccc(-c2ccc(C(=O)[C@@H]3CCC[C@@H]3C(=O)O)cc2)cc1
inactive: 1 nM -1.33% | 8.33 nM 1.31% | 100 nM 3.77% | 833.33 nM 1.06% | 10000 nM -1.53%

COc1cc(OC)cc(-c2ccc3c(-c4ccc(F)cc4)n[nH]c3n2)c1
inactive: 1 nM 12% | 8.33 nM -1.07% | 100 nM 2.95% | 833.33 nM 1.46% | 10000 nM -0.11%

CC[C@H](/C=C/[C@@H](C)[C@H]1CC[C@H]2[C@@H]3CC=C4C[C@@H](O)CC[C@]4(C)[C@H]3CC[C@]12C)C(C)C [Stigmasterol (Stigmasterin)]
inactive: 1 nM 0.05% | 8.33 nM -0.75% | 100 nM 0.44% | 833.33 nM 0.29% | 10000 nM -0.01%

CN1CCC[C@@H]1CCSc1ccc(O)cc1
inactive: 1 nM 0.25% | 8.33 nM 0.01% | 100 nM 0.07% | 833.33 nM -1.07% | 10000 nM -3.04%

O=S(=O)(O)c1cc(O)ccc1O [etamsylate]
inactive: 1 nM 0.18% | 8.33 nM -1.16% | 100 nM -0.81% | 833.33 nM 0.23% | 10000 nM 1.8%
